Each structure is given as a SMILES string. The panel holds about 83,000 compounds, 20% with a hit somewhere; the sample as a whole holds those more often.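 In brief: 96-well plates, 48 h treatment, single concentration, percent growth endpoint.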 Calls of active or inactive are those of the source. How the source made its calls: active means growth percent below 10; inactive means the rest.

Some test systems named below: HCT-15 colon; HT29 colon; SNB-75 CNS; U251 CNS; PC-3 prostate; SK-MEL-5 melanoma; LOX IMVI melanoma; SK-MEL-28 melanoma; UACC-62 melanoma.
Holding throughout (assay): NCI-60 one-dose screen, 48 h (100 = growth as untreated, 0 = no growth, -100 = all killed)
Common to all, as to settings: 10 µM unless noted

On to `COc1ccc(C(=O)c2cc(OC)c(OC)c(OC)c2)cc1OC(=O)CCl`, for which the growth with HCT-15 colon was 17% (inactive); in the experiment on HT29 colon, 21.6% (inactive); in the experiment with SNB-75 CNS it was 60.8% (inactive); in the experiment on U251 CNS, -16.9% (active); in the experiment on PC-3 prostate it was 17% (inactive); in the experiment on SK-MEL-5 melanoma, -34% (active). Further, the growth in the experiment with LOX IMVI melanoma is 19% (inactive); in the experiment on SK-MEL-28 melanoma it was 60.8% (inactive).
For the compound `C=C1C(=O)O[C@H]2[C@H]1CC/C(COC(=O)N1CCC[C@H]1C(=O)Nc1ccc(OC)c(C(N)=O)c1O)=C\CC[C@@]1(C)O[C@@H]21`, the growth with HCT-15 colon is 59.6% (inactive); with HT29 colon, -8.09% (active); in the experiment with SNB-75 CNS, 84% (inactive); in the experiment with U251 CNS it was 51.6% (inactive); in the experiment on PC-3 prostate, 74.4% (inactive); in the experiment with SK-MEL-5 melanoma it was 63.7% (inactive). Also, the growth in the experiment with UACC-62 melanoma was 34.5% (inactive); in the experiment on LOX IMVI melanoma it was 43.4% (inactive); in the experiment with SK-MEL-28 melanoma, 49.4% (inactive).
In the case of `CN(CCC#N)C(=O)Nc1ccccc1`, the growth with HCT-15 colon is 104% (inactive); in the experiment on HT29 colon it was 94.6% (inactive); in the experiment on SNB-75 CNS, 99.2% (inactive); with U251 CNS it was 102% (inactive); in the experiment with PC-3 prostate it was 99.5% (inactive); with SK-MEL-5 melanoma, 110% (inactive). Besides, the growth in the experiment on UACC-62 melanoma was 101% (inactive); in the experiment on LOX IMVI melanoma, 96.2% (inactive); in the experiment on SK-MEL-28 melanoma, 112% (inactive).
Regarding `CC[C@]12C=CCN3CC[C@@]4(c5ccc(OC)cc5N(C)[C@H]4[C@@](O)(C(=O)OC)[C@@H]1OC(=O)CCC(=O)O[C@H]1CC[C@H]4[C@@H]5CC[C@H]6CC(=O)CC[C@]6(C)[C@H]5CC[C@]14C)[C@@H]32`, the growth was 15.1% (inactive) in the experiment on HCT-15 colon; -2.17% (active) with HT29 colon; 41.9% (inactive) in the experiment on SNB-75 CNS; 18.1% (inactive) in the experiment on U251 CNS; 12.3% (inactive) in the experiment with PC-3 prostate; 7.1% (active) in the experiment with SK-MEL-5 melanoma. Further, the growth is 29.3% (inactive) with UACC-62 melanoma, 27.9% (inactive) with LOX IMVI melanoma and 46.5% (inactive) in the experiment on SK-MEL-28 melanoma.
As to `N#Cc1c(-c2ccc(F)cc2)c(C#N)c2c(C#N)c(N)nn2c1N`, the growth in the experiment on HCT-15 colon is 106% (inactive); in the experiment with HT29 colon, 98.7% (inactive); in the experiment with SNB-75 CNS, 87.8% (inactive); in the experiment on U251 CNS, 94.7% (inactive); with PC-3 prostate, 77.4% (inactive); with SK-MEL-5 melanoma, 96.8% (inactive). Also, the figures for the growth in the experiment on UACC-62 melanoma, in the experiment with LOX IMVI melanoma and with SK-MEL-28 melanoma were 105% (inactive), 89.9% (inactive) and 111% (inactive), respectively.
As to `COc1ccc(NC(=O)c2sc3nc(C)c(C(C)=O)cc3c2N)cc1`, the growth in the experiment with HCT-15 colon is 91.6% (inactive); with HT29 colon, 83.5% (inactive); in the experiment on SNB-75 CNS, 88.3% (inactive); in the experiment on U251 CNS, 95% (inactive); in the experiment with PC-3 prostate, 92% (inactive); in the experiment on SK-MEL-5 melanoma it was 93.8% (inactive). Also, the results for the growth with UACC-62 melanoma, with LOX IMVI melanoma and in the experiment on SK-MEL-28 melanoma were 92.9% (inactive), 105% (inactive) and 94.1% (inactive), respectively.
With `COc1cc(C(=O)Nc2cc(OC)c3ccn(C)c3c2)cc2c1C[C@]1(C)CC[C@@H](O)C(C)(C)[C@H]1O2`, the growth is 20.9% (inactive) with HCT-15 colon; 5.58% (active) in the experiment on HT29 colon; -9.5% (active) in the experiment with SNB-75 CNS; 16.5% (inactive) in the experiment with U251 CNS; 3.01% (active) in the experiment on PC-3 prostate; -34.8% (active) in the experiment on SK-MEL-5 melanoma. In addition, the growth was -8.05% (active) with UACC-62 melanoma, -14.6% (active) in the experiment on LOX IMVI melanoma and 13.4% (inactive) with SK-MEL-28 melanoma.
For `N#CC1C(c2ccc(Cl)cc2)=Nc2c(c(-c3ccccc3)nn2-c2ccccc2)C12C(=O)Nc1ccc(Cl)cc12` (configuration not stated), the growth with HCT-15 colon was 20.5% (inactive); in the experiment with HT29 colon it was 22.5% (inactive); with SNB-75 CNS, 45.8% (inactive); with U251 CNS, 18.6% (inactive); in the experiment on PC-3 prostate, 11.8% (inactive); in the experiment with SK-MEL-5 melanoma it was 46.5% (inactive). Also, the values for the growth in the experiment with UACC-62 melanoma, in the experiment on LOX IMVI melanoma and in the experiment on SK-MEL-28 melanoma were 48.2% (inactive), 43.9% (inactive) and 52% (inactive), respectively.
As to `N#Cc1c(-c2ccc(F)cc2)nc(N/N=C/c2c[nH]c3ccccc23)nc1N1CCOCC1`, the growth in the experiment on HCT-15 colon is 8.42% (active); in the experiment with HT29 colon it was 18% (inactive); with SNB-75 CNS, 62.5% (inactive); in the experiment with U251 CNS, 32.2% (inactive); in the experiment on PC-3 prostate it was 49.9% (inactive); in the experiment on SK-MEL-5 melanoma it was 37.1% (inactive). The figures for the growth with UACC-62 melanoma, with LOX IMVI melanoma and with SK-MEL-28 melanoma were 61.8% (inactive), 20.6% (inactive) and 4.29% (active), respectively.
On to `O=C(O)c1ccc(-n2cc(/C=N/Nc3ccc(Cl)cc3Cl)c(-c3ccccc3)n2)cc1`, for which the growth with HCT-15 colon was 72% (inactive); in the experiment with HT29 colon, 94.9% (inactive); in the experiment with SNB-75 CNS, 88.4% (inactive); in the experiment with U251 CNS, 90.5% (inactive); in the experiment with SK-MEL-5 melanoma it was 87.1% (inactive); with UACC-62 melanoma, 96.2% (inactive). In addition, the growth was 91.9% (inactive) in the experiment with LOX IMVI melanoma and 103% (inactive) in the experiment on SK-MEL-28 melanoma.
`O=c1[nH]nc(-c2ccc(Br)cc2)c2sc(NC(=S)Nc3ccc(Cl)cc3)nc12`: the growth in the experiment with HCT-15 colon was 103% (inactive); with HT29 colon, 94.1% (inactive); in the experiment with SNB-75 CNS, 95.7% (inactive); with U251 CNS, 108% (inactive); with PC-3 prostate, 96.6% (inactive); in the experiment on SK-MEL-5 melanoma it was 99% (inactive). Besides, the values for the growth in the experiment with UACC-62 melanoma, in the experiment with LOX IMVI melanoma and in the experiment on SK-MEL-28 melanoma were 89.5% (inactive), 84.7% (inactive) and 109% (inactive), respectively.
Consider `CC(=O)c1cc2c(N)c(C(=O)Nc3ccccn3)sc2nc1C`, for which the growth with HCT-15 colon is 82.8% (inactive); in the experiment on HT29 colon it was 85.5% (inactive); in the experiment on SNB-75 CNS, 75.1% (inactive); in the experiment with U251 CNS it was 77.7% (inactive); with PC-3 prostate, 99.3% (inactive); with SK-MEL-5 melanoma, 64.5% (inactive). Moreover, the growth in the experiment on UACC-62 melanoma was 57.8% (inactive); in the experiment on LOX IMVI melanoma, 91.6% (inactive); with SK-MEL-28 melanoma, 82.1% (inactive).
Consider `CC(=O)OCC1OC(OC2C(COC(C)=O)OC(OCCC[S-])C(OC(C)=O)C2OC(C)=O)C(OC(C)=O)C(OC(C)=O)C1OC(C)=O.[Au+].c1ccc(CN2[CH-]N(Cc3ccccc3)C(c3ccccc3)=C2c2ccccc2)cc1` (configuration not stated), for which the growth was 25.6% (inactive) in the experiment with HCT-15 colon; 15.7% (inactive) in the experiment on HT29 colon; 45.5% (inactive) in the experiment on SNB-75 CNS; 5.17% (active) in the experiment with U251 CNS; 17.7% (inactive) with PC-3 prostate; -12.6% (active) in the experiment on SK-MEL-5 melanoma. The values for the growth in the experiment with UACC-62 melanoma, in the experiment with LOX IMVI melanoma and with SK-MEL-28 melanoma were 13.4% (inactive), 11.3% (inactive) and 28.4% (inactive), respectively.
Turning to `COCCOCCOCc1n(Cc2ccc3ccccc3c2)c2ccccc2[n+]1Cc1ccc2ccccc2c1`, the growth in the experiment with HCT-15 colon is 88.4% (inactive); in the experiment on HT29 colon it was -5.47% (active); in the experiment with SNB-75 CNS, -4.1% (active); in the experiment on U251 CNS, 12.4% (inactive); in the experiment with PC-3 prostate it was 5.49% (active); in the experiment with SK-MEL-5 melanoma it was -91.9% (active). Further, the figures for the growth with UACC-62 melanoma, in the experiment with LOX IMVI melanoma and in the experiment with SK-MEL-28 melanoma were -29.6% (active), -26.6% (active) and 16.8% (inactive), respectively.
`CC(C)C1=C[C@@]23CC[C@H]4[C@](C)(COCCC#N)CCC[C@]4(C)[C@H]2C[C@@H]1[C@@H]1[C@H]3[C@@H](OCCC#N)CC[C@@H]1OCCC#N`: the growth in the experiment with HCT-15 colon was 22.8% (inactive); with HT29 colon it was 12.1% (inactive); in the experiment with SNB-75 CNS, 80.3% (inactive); in the experiment on U251 CNS it was 29.1% (inactive); with PC-3 prostate, 9.6% (active); in the experiment on SK-MEL-5 melanoma, 39.1% (inactive). Also, the growth in the experiment with UACC-62 melanoma was 45.3% (inactive); in the experiment on LOX IMVI melanoma it was 40.1% (inactive); with SK-MEL-28 melanoma it was 48.7% (inactive).
Regarding `Clc1ccc2c(NCCCNC3CCCCC3)ccnc2c1`, the growth with HCT-15 colon was 84.8% (inactive); in the experiment on HT29 colon it was 48.1% (inactive); in the experiment with SNB-75 CNS, 89.8% (inactive); in the experiment with U251 CNS, 93.8% (inactive); in the experiment with PC-3 prostate, 87.3% (inactive); in the experiment with SK-MEL-5 melanoma, 99.9% (inactive). Also, the results for the growth in the experiment on LOX IMVI melanoma and in the experiment on SK-MEL-28 melanoma were 96.7% (inactive) and 116% (inactive), respectively.
Regarding `Cc1nc2sc(C(=O)Nc3cccc4ccccc34)c(N)c2cc1C(C)O` (configuration not stated), the growth is 14.4% (inactive) in the experiment on HCT-15 colon; 4.82% (active) in the experiment on HT29 colon; 29% (inactive) in the experiment with SNB-75 CNS; 25.4% (inactive) with U251 CNS; 30.7% (inactive) in the experiment with PC-3 prostate; 8.93% (active) with SK-MEL-5 melanoma. Moreover, the growth was 36% (inactive) in the experiment with UACC-62 melanoma, 26.9% (inactive) with LOX IMVI melanoma and 66.9% (inactive) in the experiment with SK-MEL-28 melanoma.
With `Cc1cc(Cl)cc(CN(Cc2ccccc2)Cc2c(O)ccc3ccccc23)c1O`, the growth is 108% (inactive) in the experiment on HCT-15 colon; 98.5% (inactive) in the experiment on HT29 colon; 94.5% (inactive) in the experiment with SNB-75 CNS; 98.5% (inactive) in the experiment on U251 CNS; 88.5% (inactive) in the experiment on PC-3 prostate; 95.1% (inactive) in the experiment with SK-MEL-5 melanoma. The growth is 89.3% (inactive) with UACC-62 melanoma, 90.2% (inactive) with LOX IMVI melanoma and 113% (inactive) in the experiment with SK-MEL-28 melanoma.
For `Cc1c(Br)cccc1NC(=O)c1sc2nc3c(cc2c1N)CN(Cc1ccccc1)CC3`, the growth is 18.2% (inactive) in the experiment on HCT-15 colon; 0.812% (active) in the experiment on HT29 colon; -9.13% (active) with SNB-75 CNS; 9.19% (active) with U251 CNS; 31.8% (inactive) in the experiment with PC-3 prostate; 19.4% (inactive) in the experiment on SK-MEL-5 melanoma. Also, the growth in the experiment with UACC-62 melanoma was 28.1% (inactive); in the experiment with LOX IMVI melanoma, 30.9% (inactive); in the experiment on SK-MEL-28 melanoma, 53.8% (inactive).
For `CC(=O)O[C@@H]1C[C@]2(C)[C@H]3[C@H](O)C[C@@H]4C5=CC(C)(C)CC[C@]5(C)CC[C@@]4(C)[C@]3(C)CC[C@H]2C(C)(C)[C@H]1O`, the growth in the experiment on HCT-15 colon is 100% (inactive); in the experiment with HT29 colon, 97.8% (inactive); in the experiment with SNB-75 CNS, 91.6% (inactive); in the experiment with U251 CNS, 97.6% (inactive); in the experiment on PC-3 prostate, 84.9% (inactive); in the experiment with SK-MEL-5 melanoma, 114% (inactive). For the same compound, the growth in the experiment on UACC-62 melanoma was 97.4% (inactive); with LOX IMVI melanoma, 98.7% (inactive); in the experiment on SK-MEL-28 melanoma, 106% (inactive).

The values are drawn from PubChem BioAssay (NCI).
